Several values for one entry are separate records, joined by “and”; a condition that tells them apart may be missing. Equal values may be shown once. Inconclusive results are not listed. Entries that show only a call come without a potency. Activity calls are given as the source filed them. The call rests on the fitted dose curve; in most records, active means well fitted inhibition curve with a large enough effect; inconclusive means small, poorly fitted or top-dose-only effect; inactive means no such curve, though single readings can be large or run the other way.
Experiment: qHTS Assay for Lipid Storage Modulators: S3 Assay against Probe and Analogs
Conditions: Drosophila S3 cells, BODIPY lipid droplet fluorescence, 18-24 h, oleic acid added to induce droplets; series mostly up to 46.1 µM
Description: Storing lipids as a reservoir for energy or the anabolism of elementary metabolites is a common feature of probably all cells and is conserved from bacteria to humans. The universal cellular lipid storage organelle is the so-called lipid storage droplet (LD). Although ubiquitous, LDs share a simple structure composed of a hydrophobic core that harbors the storage lipids, which is shielded by a droplet-specific phospholipid monolayer to which proteins are attached. The current model of LD biogenesis involves an incorporation of the lipid core into the membrane leaflets of the endoplasmic reticulum (ER) followed by a subsequent budding-like maturation of a LD, which ultimately pinches off. Once released, LD volume can increase by localized lipogenesis or fusion of existing droplets. Storage lipids are re-mobilized enzymatically by lipase activity. Lipase regulation in the adipocyte is heavily studied and involves multiple components including catecholamine signaling, the LD-associated proteins Perilipin and comparative gene identification-58 (CGI-58) and at least two lipases named hormone sensitive lipase (HSL) and adipocyte triglyceride lipase (ATGL). LD regulation outside of the adipocyte is poorly understood and only few components are known. However, there is an urgent need to learn more about ectopic fat depots as mislocalized storage of lipids, for example in the liver or muscle, is an eminent health problem associated with insulin resistance or the metabolic syndrome. We developed a laser-scanning cytometer assay to enable 1,536-well screening and combined the results of the small molecules screen with an RNAi database based on lipid storage. In this assay we tested analogs of the probe against the original qHTS assay, which involved drosophila melanogaster cells (S3), to see if these small molecules could disrupt lipid storage. NIH Molecular Libraries Probe Production Centers Network [MLPCN] NIH Chemical Genomics Center [NCGC] MLPCN Grant: MH085686 Assay Submitter (PI): Mathias Beller, Max-Planck-Institut fur Biophysikalische Chemie
qHTS was performed with embryonic Drosophila S3 cells (Bloomington Drosophila Genomics Resource Center [DGRC]). We dispensed 4 uL of cells at 1.25 x 10^6 cells/mL into LoBase Aurora COC 1,536-well plates (black walled, clear bottom) with a bottle-valve solenoid-based dispenser (Aurora) to obtain 5,000 cells/well. Triacsin C (Sigma-Aldrich T-4540), an inhibitor of long-chain fatty acyl CoA synthetase that blocks synthesis of triglycerides, was used as a positive control for lipid under-storage. A total of 23 nL of compounds dissolved in DMSO at different concentrations were transferred to the assay plates using a Kalypsys pin tool equipped with a 1,536-pin array containing 10-nL slotted pins (FP1S10, 0.457-mm diameter, 50.8 mm long; V&P Scientific). The final DMSO concentration was 0.46%. One microliter of oleic acid at 400 uM (Calbiochem, #4954) was added to induce lipid droplet formation in the cells, and the plates were lidded with stainless steel rubber gasket lined lids containing pinholes. After 18-24 h incubation at 25 0C and 95% humidity, 4 uL of the BODIPY lipid dye 493/503 (1:2000, Molecular Probes) and the Cell Tracker Red CMTPX dye (Life Technologies, # 34552) were added to the wells to stain lipid droplets and enumerate cell number, respectively. Fluorescence was detected by excitation of the fluorophores with a 488-nm laser on an Acumen Explorer (TTP Lab Tech). The total intensity in channel 1 (500-530 nm) reflected lipid droplet accumulation. Cells were detected using channel 3 (575-640 nm) with 5-um width and 100-um depth filters. The ratio of the total intensity in PMT channel 1 over total intensity of channel 3 was also calculated. Percent activity was computed relative to an internal control (100% inhibited lipid droplet deposition due to the presence of 20 uM Triacsin C), which was added to 32 wells/plate.

Structure (SMILES)	Potency
O=C(NCCc1ccc2c(c1)OCO2)c1cc2sccc2[nH]1	inactive
O=C(NC1CCCc2c1cnn2CCO)c1ccccn1 (stereo not given)	inactive
O=C(NC1CCCc2c1cnn2-c1ccc(F)cc1F)c1ccc(C2(C(F)(F)F)N=N2)cc1 (stereo not given)	7430 nM (active)
CCOc1cc(F)c(CCNC(=O)c2cc3sccc3n2Cc2ccccc2)cc1OCC	3.3 nM (active)
CCOc1ccc(CCNC(=O)c2cc3ccccc3n2Cc2cc(C)cc(C)n2)cc1OCC	16.6 nM (active)
CC(C)(C)OC(=O)NCCOCCOCCOc1cccc(-n2ncc3c2CCCC3NC(=O)c2ccccn2)c1 (stereo not given)	18.7 nM (active)
CCOc1ccc(CCNC(=O)CN(C)C)cc1OCC	inactive
Cn1c(=O)n(-c2ccc(C(C)(C)C#N)cc2)c2c3cc(-c4cnc5ccccc5c4)ccc3ncc21	1180 nM (active)
CCOC(=O)C1CCN(C(=O)C(C)(C)NC(=O)Nc2ccc([N+](=O)[O-])cc2)CC1	inactive
O=C(NC1CCCc2c1cnn2-c1ccc(F)cc1F)C1CCCCC1 (stereo not given)	inactive
O=C(O)c1cccc(-c2noc(-c3ccccc3F)n2)c1	inactive
COc1nc(-c2ccc3c(c2)OCO3)n(-c2ccc(NC(=O)CSc3ccccc3)cc2)n1	inactive
CCOC(=O)C1CCN(C(=O)C2(NC(=O)Nc3ccccc3Cl)CCCCC2)CC1	166 nM (active)
CCOC(=O)C1CCN(C(=O)C(C)(C)NC(=O)Nc2ccc3ccccc3c2)CC1	4690 nM (active)
CC1=C(C(=O)NC2CCCc3c2cnn3-c2ccc(F)cc2F)OCCO1 (stereo not given)	59 nM (active)
CCOc1ccc(CCNC(=O)c2cc3ccccc3o2)cc1OCC	inactive
CCOc1ccc(CCNC(=O)c2ccc(N3N=C(C)CC3=O)cc2)cc1OCC	inactive
O=C(NC1CCCc2c1cnn2-c1ccc(F)cc1F)c1ccncc1 (stereo not given)	inactive
CCOC(=O)C1CCN(C(=O)C(C)(C)NC(=O)Nc2ccc(OC)c(Cl)c2)CC1	inactive
C[C@@H](NCCCc1cccc(C(F)(F)F)c1)c1cccc2ccccc12	inactive

Structure (SMILES)	Potency
O=C(NC1CCCc2c1cnn2-c1ccc(F)cc1F)c1ccccn1 (stereo not given)	23.5 nM (active) and 4.7 nM (active)
COc1cc(C)c(Sc2cnc(NC(=O)c3ccc(CNC(C)C(C)(C)C)cc3)s2)cc1C(=O)N1CCN(C(C)=O)CC1 (stereo not given)	inactive
O=C(Nc1cccc2nn(-c3ccc(F)cc3)cc12)c1ccccn1	inactive
CCOC(=O)C1CCN(C(=O)C(C)(C)NC(=O)Nc2ccc(N)cc2)CC1	inactive
CCOc1ccc(CCNC(=O)c2cc3sccc3n2Cc2ccccc2)c(F)c1OCC	inactive
CCOc1ccc(CCNC(=O)c2cc3sccc3n2CCN2CCOCC2)cc1OCC	148 nM (active)
COc1ccc(-n2ncc3c2CCCC3NC(=O)c2ccccn2)cc1 (stereo not given)	1.3 nM (active)
CC(C)(NC(=O)Nc1ccccc1Cl)C(=O)N1CCC(C(=O)O)CC1	inactive
O=C(Nc1cccc2c1cnn2-c1ccc(F)cc1)c1ccccn1	inactive
Cc1cc2c(cc1C1(c3ccc(C(=O)O)cc3)CC1)C(C)(C)CCC2(C)C	inactive
CCOc1ccc(CCNC(=O)c2cc3sccc3[nH]2)cc1OCC	inactive
Cc1ccc(NC(=O)c2ccc(CN3CCN(C)CC3)cc2)cc1Nc1nc(-c2cccnc2)cs1	inactive
CC(C)(C)OC(=O)NCCOCCOCCOCCn1ncc2c1CCCC2NC(=O)c1ccccn1 (stereo not given)	inactive
CCOc1ccc(CCNC(=O)c2cc3sccc3n2C(C)C)cc1OCC	187 nM (active)
O=C(NC1CCCc2c1cnn2-c1cccc(O)c1)c1ccccn1 (stereo not given)	41.8 nM (active)
CCOC(=O)C1CCN(C(=O)C(C)(C)NC(=O)Nc2cccc(OC)c2)CC1	inactive
CCOC(=O)C1CCN(C(=O)C(C)(C)NC(=O)Nc2ccc(CN3CCOCC3)cc2)CC1	inactive
CCOC(=O)C1CCN(C(=O)C(C)(C)NC(=O)Nc2ccc(-c3ccccc3)cc2)CC1	inactive
CCOC(=O)C1CCN(C(=O)CNC(=O)Nc2ccccc2Cl)CC1	inactive
Cc1cn(-c2cc(NC(=O)c3ccc(C)c(Nc4nccc(-c5cccnc5)n4)c3)cc(C(F)(F)F)c2)cn1	inactive

From PubChem BioAssay AID652175 (National Center for Advancing Translational Sciences (NCATS), 2013)
